Our source for the Potency, viability change, negative = cytotoxic and activity change, negative = inhibition values is PubChem BioAssay (Tox21).

Molecules are shown by their SMILES. Results filed as inconclusive are left out. Unmarked numbers belong to inactive results. Activity calls are given as the source filed them. Unless noted, calls come from the whole dose curve; as a rule, active = well fitted curve in the direction sought with a large enough effect in the repeat runs; inconclusive = weak or mixed curves; inactive = no such curve, though single readings can be large; an effect the other way counts as inactive or inconclusive.

Experiment [1] can be described thus: qHTS assay to identify small molecule antagonists of the estrogen related receptor (ERR) signaling pathway (AID 1224819; note: nearly all actives have a fitted effect of over 50% in size; note: potency is the fitted concentration of half-maximal effect;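 for activity change, negative = inhibition: luminescence from an ERR-driven luciferase reporter measured with One-Glo reagent; series mostly up to about 46 µM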). In short, it runs like this:
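qHTS in ERR cells, 2,000/well, 1536 format. Cpd (DMSO) added after 6 h settle, 18 h 37 C. One-Glo luminescence, 30 min RT.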

Experiment [2] is described as follows: qHTS assay to identify small molecule agonists of the estrogen related receptor (ERR) signaling pathway (AID 1224820). In short, it runs like this:
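ERR reporter cells (NTP line) plated 2,000/well, incubated 6 h at 37 C/5% CO2, then pinned with compounds in DMSO and held 18 h at 37 C. One-Glo added; luminescence read after 30 min at room temperature.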

Experiment [3] has as its system estrogen-related receptor alpha (ERRalpha) with PGC-1alpha coactivator, human. Briefly: qHTS assay to identify small molecule antagonists of the estrogen related receptor signaling pathway with the pleiotropic PPARgamma coactivator (PGC) (AID 1224821; calls by dose curve; note: nearly all actives have a fitted effect of over 50% in size; note: potency is the fitted concentration of half-maximal effect;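 for activity change, negative = inhibition: series mostly up to about 46 µM; lower luminescence signal means antagonism of PGC/ERR signalling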). An outline of the steps:
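Cells engineered for PGC/ERR signalling (line from NTP) were plated 6 h at 37 C/5% CO2, then exposed to DMSO-dissolved compound for 18 h at 37 C. Luciferase activity was read by One-Glo luminescence after 30 min at room temperature.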

The nature of experiment [4]: qHTS assay to identify small molecule agonists of the estrogen related receptor signaling pathway with the pleiotropic PPARgamma coactivator (PGC) (AID 1224823). Note: potency is the fitted concentration of half-maximal effect. An outline of the steps:
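PGC/ERR reporter cells were seeded, rested 6 h at 37 C/5% CO2, then exposed to compounds in DMSO by pin transfer for 18 h at 37 C. Luciferase activity was read as luminescence after One-Glo reagent and 30 min at room temperature.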

Experiment [5] can be described thus: qHTS assay to identify small molecule antagonists of the estrogen related receptor signaling pathway with the pleiotropic PPARgamma coactivator (PGC) cell viability counter screen (AID 1224822;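 note: series mostly up to about 46 µM; viability read after 17.5 h compound exposure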). In short, it runs like this:
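Compounds in DMSO, with positive and negative controls, were applied to PGC/ERR cells (2,000/well) and left 17.5 h at 37 C before CellTiter-Fluor detection.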

Experiment [6] is described as follows: qHTS assay to identify small molecule agonists of the constitutive androstane receptor (CAR) signaling pathway - cell viability counter screen (AID 1224836). For viability change, negative = cytotoxic: series mostly up to about 92 µM. Note: nearly all actives have a fitted effect of over 45% in size. Note: potency is the fitted concentration of half-maximal effect. In short, it runs like this: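 Counter screen multiplexed with the CAR reporter readout: HepG2 cells co-transfected with hCAR and the CYP2B6-2.2kb construct receive a 15-concentration compound series and 0.75 uM PK11195 (final), then CellTiter-Fluor fluorescence is read after 23 h.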

The nature of experiment [7]: qHTS assay to identify small molecule antagonists of the estrogen related receptor (ERR) signaling pathway from Tox21 library - cell viability counter screen (AID 1224834). Note: nearly all actives have a fitted effect of over 30% in size. Note: potency is the fitted concentration of half-maximal effect. An outline of the steps: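 CellTiter-Fluor fluorescence measured; ERR cells; 17.5 h compound incubation at 37 C; 30 min reagent step.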
The target of experiment [8] is Luciferin 4-monooxygenase (Photinus pyralis) (UniProt P08659). Nature of the experiment: qHTS assay to identify small molecule inhibitors of firefly luciferase (AID 1224835). For activity change, negative = inhibition: series mostly up to about 120 µM. Note: nearly all actives have a fitted effect of over 25% in size. Note: potency is the fitted concentration of half-maximal effect. An outline of the steps: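 Biochemical qHTS: compounds run as interplate titrations against purified firefly enzyme, with D-luciferin and ATP each at its KM concentration. Light output recorded by CCD imaging.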
% is set by controls: 0 for no effect and ±100 for the full control effect.

Luciferin 4-monooxygenase (Photinus pyralis), sequence (P08659 whole entry, looked up): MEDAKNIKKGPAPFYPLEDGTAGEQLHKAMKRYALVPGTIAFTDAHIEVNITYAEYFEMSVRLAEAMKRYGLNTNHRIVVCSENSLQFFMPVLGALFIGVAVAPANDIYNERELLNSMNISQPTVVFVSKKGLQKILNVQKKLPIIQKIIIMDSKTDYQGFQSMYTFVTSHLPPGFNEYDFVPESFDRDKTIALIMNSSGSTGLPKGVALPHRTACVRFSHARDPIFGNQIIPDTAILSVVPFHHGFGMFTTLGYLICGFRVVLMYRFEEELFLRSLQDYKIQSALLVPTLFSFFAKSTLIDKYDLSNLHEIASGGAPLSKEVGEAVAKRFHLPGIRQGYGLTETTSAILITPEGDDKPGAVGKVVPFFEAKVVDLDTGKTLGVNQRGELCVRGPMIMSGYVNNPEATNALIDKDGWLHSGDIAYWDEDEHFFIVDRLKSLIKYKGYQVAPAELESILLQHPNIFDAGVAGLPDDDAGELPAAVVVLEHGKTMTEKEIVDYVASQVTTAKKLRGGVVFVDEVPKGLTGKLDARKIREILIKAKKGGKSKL

Take `O=C1NCc2c1c1c3ccccc3[nH]c1c1[nH]c3ccccc3c21`: the Potency in experiment [1] is 2.76 µM (active). Moreover, the Potency result in experiment [2], in experiment [3] and in experiment [4] was “inactive” throughout.

As for `CC[C@@H]1Cc2cc(O)ccc2C2=C1c1ccc(O)cc1C[C@H]2CC`, the Potency in experiment [1] was 14.4 µM (active); in experiment [3], 15 µM (active). Further, the Potency entry in experiment [2] and in experiment [4] was “inactive” each time.

Turning to `CC1(C)C(=O)N(CCN2CCC(C(=O)c3ccc(F)cc3)CC2)c2ccccc21`, the Potency in experiment [1] was 21.1 µM (active). Further, the Potency entry in experiment [4] was “inactive”.

As for `Cn1c(=O)c(-c2c(Cl)cccc2Cl)cc2cnc(Nc3ccc(N4CCOCC4)cc3)nc21`, the Potency in experiment [1] is 4.38 µM (active). For the same molecule, the Potency result in experiment [2] and in experiment [3] was “inactive” each time.

Take `N#C/C(=C\c1ccc(O)c(O)c1)C(=O)Nc1ccccc1`: the Potency result in experiment [1] and in experiment [3] was “inactive” throughout.

Take `CCOC(=O)C1=C(C)NC(C)=C(C(=O)OCC)C1c1c(F)c(F)c(F)c(F)c1F`: the Potency in experiment [1] is 19.6 µM (active); in experiment [3] it was 25.6 µM (active). Also, the Potency result in experiment [2] and in experiment [4] was “inactive” in each case.

With `O=C(/C=C/c1ccc(O)c(O)c1)OCCc1ccccc1`, the Potency entry in experiment [1], in experiment [2], in experiment [3] and in experiment [5] was “inactive” throughout. In addition, the Potency in experiment [4] is 14.4 µM (active).

For `CN1CCN(CCCN2c3ccccc3Sc3ccc(C(F)(F)F)cc32)CC1`, the Potency result in experiment [6] is “inactive”.

For the molecule `CN1CCN(CCCN2c3ccccc3Sc3ccc(Cl)cc32)CC1`, the Potency entry in experiment [6] is “inactive”.

For `CC1(C)[C@H]2CC[C@]1(C)C(=O)C2`, the Potency entry in experiment [7], in experiment [8] and in experiment [6] was “inactive” each time.

As for `C=C1CC[C@H]2O[C@]2(C)CC[C@@H]2[C@@H]1CC2(C)C`, the Potency result in experiment [7], in experiment [8] and in experiment [6] was “inactive” each time.

`c1ccc(-c2ccc(C(c3ccccc3)n3ccnc3)cc2)cc1` (stereo not drawn): the Potency in experiment [7] is 33.5 µM (active). Besides, the Potency entry in experiment [8] and in experiment [6] was “inactive” each time.

`C/C=C/C(=O)OCC(C)C`: the Potency entry in experiment [7], in experiment [8] and in experiment [6] was “inactive” throughout.

With `O=C(Cl)c1ccc(Cl)cc1Cl`, the Potency result in experiment [7] and in experiment [6] was “inactive” each time. Moreover, the Potency in experiment [8] was 25.2 µM (active).

Turning to `CCN(CC)c1ccc2c(c1)Oc1cc(N(CC)CC)ccc1C21OC(=O)c2ccccc21`, the Potency was 6.68 µM (active) in experiment [7], 13.8 µM (active) in experiment [8] and 8.41 µM (active) in experiment [6].

Turning to `O=C1CCC/C=C\CCCCCCCCCC1`, the Potency result in experiment [7], in experiment [8] and in experiment [6] was “inactive” in each case.

For `Cc1cc(C)c(O)c(C(C)(C)C)c1`, the Potency result in experiment [7], in experiment [8] and in experiment [6] was “inactive” in each case.

In the case of `Cc1ccc2n[nH]nc2c1`, the Potency result in experiment [7], in experiment [8] and in experiment [6] was “inactive” each time.

`Nc1cc([N+](=O)[O-])ccc1Cl`: the Potency result in experiment [7], in experiment [8] and in experiment [6] was “inactive” in each case.

For the molecule `C=C(C)C1CCC(C)CC1O` (stereo not drawn), the Potency result in experiment [7], in experiment [8] and in experiment [6] was “inactive” in each case.

As for `Brc1cc(Br)cc(Br)c1`, the Potency entry in experiment [7], in experiment [8] and in experiment [6] was “inactive” throughout.

`c1ccc(C[P+](c2ccccc2)(c2ccccc2)c2ccccc2)cc1`: the Potency in experiment [7] was 21.7 µM (active); in experiment [6], 30.6 µM (active). Also, the Potency result in experiment [8] was “inactive”.

On to `Nc1c(Br)cc([N+](=O)[O-])cc1Br`, for which the Potency result in experiment [7], in experiment [8] and in experiment [6] was “inactive” each time.

With `O=C1OCc2ccccc21`, the Potency entry in experiment [7], in experiment [8] and in experiment [6] was “inactive” in each case.

Turning to `O=C(O)CN(CCCN(CC(=O)O)CC(=O)O)CC(=O)O`, the viability change, negative = cytotoxic in experiment [7] is 11.6% [at 19 µM]; in experiment [6] it was -21.6% [at 19 µM]. Further, in experiment [8], the activity change, negative = inhibition is 0.284% [at 23.6 µM].

Take `CCc1cccc(C)c1N(C(=O)CS(=O)(=O)O)C(C)COC` (stereo not drawn): the Potency result in experiment [7], in experiment [8] and in experiment [6] was “inactive” throughout.

On to `CCCC(C)C=O` (stereo not drawn), for which the Potency entry in experiment [7], in experiment [8] and in experiment [6] was “inactive” throughout.

In the case of `O=C1c2ccccc2C(=O)c2c(Cl)cccc21`, the Potency result in experiment [7], in experiment [8] and in experiment [6] was “inactive” throughout.

Consider `C=COCCCC`, for which the Potency result in experiment [7], in experiment [8] and in experiment [6] was “inactive” each time.

As for `Cc1ccc(Cl)c(N)c1Cl`, the Potency result in experiment [7], in experiment [8] and in experiment [6] was “inactive” each time.

For `Oc1ccc(C2(c3ccc(O)c(C4CCCCC4)c3)CCCCC2)cc1C1CCCCC1`, the Potency in experiment [7] is 61.1 µM (active); in experiment [6] it was 48.6 µM (active). Further, the Potency result in experiment [8] was “inactive”.

As for `CN1CCN(c2ccccc2/C=C2\SCCN(c3ccc(Cl)c(Cl)c3)C2=O)CC1`, the Potency was 54.5 µM (active) in experiment [7] and 43.3 µM (active) in experiment [6]. In experiment [8], the Potency entry is “inactive”.

For `O=[N+]([O-])c1ccc(O)c2ncccc12`, the Potency in experiment [7] was 11.9 µM (active). Moreover, the Potency result in experiment [8] and in experiment [6] was “inactive” in each case.

In the case of `N#Cc1nc(Cl)c(Cl)c(Cl)c1Cl`, the Potency in experiment [7] was 27.3 µM (active); in experiment [6], 43.3 µM (active). For the same molecule, in experiment [8], the Potency result is “inactive”.

For the molecule `CCn1c2ccccc2c2ccccc21`, the Potency entry in experiment [7], in experiment [8] and in experiment [6] was “inactive” throughout.

Regarding `CCOC(=O)OC(=O)OCC`, the Potency result in experiment [7], in experiment [8] and in experiment [6] was “inactive” in each case.

On to `NCc1ccco1`, for which the Potency entry in experiment [7], in experiment [8] and in experiment [6] was “inactive” each time.

Take `Cc1ccc(C2OC[C@@H]3OC(c4ccc(C)cc4)O[C@H]([C@H](O)CO)[C@@H]3O2)cc1` (stereo partly drawn): the Potency entry in experiment [7], in experiment [8] and in experiment [6] was “inactive” throughout.

`[Cl][Dy]([Cl])[Cl]`: the Potency result in experiment [7] and in experiment [6] was “inactive” throughout. Moreover, the Potency in experiment [8] is 28.3 µM (active).

Turning to `CCc1c(C)cc(N)c(CC)c1N`, the Potency entry in experiment [7], in experiment [8] and in experiment [6] was “inactive” in each case.

In the case of `CC(CC(C)(C)C)CC(C)(C)CC(C)(C)C` (stereo not drawn), the Potency entry in experiment [7], in experiment [8] and in experiment [6] was “inactive” throughout.

Turning to `O=C(Nc1ccccc1)c1cc(Cl)ccc1O`, the Potency was 15.4 µM (active) in experiment [7], 3.99 µM (active) in experiment [8] and 24.3 µM (active) in experiment [6].

As to `CCCCCCCCc1ccc(Nc2ccc(CCCCCCCC)cc2)cc1`, the Potency entry in experiment [7], in experiment [8] and in experiment [6] was “inactive” throughout.

`Cc1cc(Br)ccc1NC(=O)CCl`: the values for the Potency in experiment [7] and in experiment [6] were 19.3 µM (active) and 48.6 µM (active), respectively. Further, the Potency result in experiment [8] is “inactive”.

Regarding `CC(C=O)c1ccccc1` (stereo not drawn), the Potency result in experiment [7], in experiment [8] and in experiment [6] was “inactive” throughout.

On to `CSc1nnc(C(C)(C)C)c(=O)[nH]1`, for which the Potency entry in experiment [7], in experiment [8] and in experiment [6] was “inactive” each time.

On to `O=c1cc[nH]cc1`, for which the Potency entry in experiment [7], in experiment [8] and in experiment [6] was “inactive” in each case.

As for `CC(C)c1ccc2sc3ccccc3c(=O)c2c1`, the Potency result in experiment [7] and in experiment [6] was “inactive” throughout. Moreover, the Potency in experiment [8] is 1.59 µM (active).
